Assay outcomes (PubChem)
An excerpt weighted towards active compounds, which were near 3.2% of everything screened.
AmpC inh detg: inhibitors of E. coli AmpC beta-lactamase with detergent; P00811; actives 0.041% (n = 370,000); AID 485294; AmpC hydrolysis of nitrocefin, absorbance 480 nm, 0.01% Triton; Potency, µM (top dose mostly 114 µM), actives largely listed as inhibitors; note: nearly all actives have a fitted effect of over 25% in size
Target sequence (P00811 whole entry, looked up): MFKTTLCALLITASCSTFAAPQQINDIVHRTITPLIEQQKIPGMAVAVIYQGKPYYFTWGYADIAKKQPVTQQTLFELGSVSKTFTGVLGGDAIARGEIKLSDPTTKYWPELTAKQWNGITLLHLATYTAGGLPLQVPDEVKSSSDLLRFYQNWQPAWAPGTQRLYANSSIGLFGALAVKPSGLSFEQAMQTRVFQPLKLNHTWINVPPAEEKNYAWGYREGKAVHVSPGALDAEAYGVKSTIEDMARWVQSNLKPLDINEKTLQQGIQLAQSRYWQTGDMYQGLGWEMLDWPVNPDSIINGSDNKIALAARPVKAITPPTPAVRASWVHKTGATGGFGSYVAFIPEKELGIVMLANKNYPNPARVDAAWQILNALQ
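AmpC (5.3 nM in the dispensed reagent) in 20 mM phosphate pH 7.0 with 0.01% (detergent screen) or 0.0001% Triton X-100 was preincubated with compounds for 15 min at room temperature. Nitrocefin was then added from an 800 uM solution, and hydrolysis was followed at 480 nm.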
Sm TGR block: S. mansoni TGR enzyme inhibition. Q962Y6. purified TGR, DTNB reduction, TNB absorbance 405 nm. Potency, µM (titrated, usually from 114 µM), actives largely listed as inhibitors. actives 3% (n = 360,000). AID 485364; note: nearly all actives have a fitted effect of over 60% in size
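TGR 20 nM + NADPH 100 uM (dispensed conc.), cpd preinc 15 min RT; start with NADPH (500 uM addition) then DTNB (15 mM addition). Kinetic TNB absorbance, 405 nm filter. Four-parameter Hill fit across titration.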
RE007 growth inh: less growth of the S. pombe RE007 Vpr strain; S. pombe RE007 Vpr strain, BacTiter-Glo ATP luminescence, 24 h; Potency, µM (series often up to 92.2 µM), usual class: inhibitors; actives 0.21% (n = 360,000); AID 651644; active = well fitted falling curve with a large enough effect; inconclusive = small, poorly fitted or top-dose-only effect; inactive = no such curve, though single readings can be large or run the other way; note: nearly all actives have a fitted effect of over 50% in size
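Fission yeast strain RE007, carrying one chromosomally integrated HIV-1 vpr copy, was seeded at OD 0.01 in PMG+AL medium with 23 nL pinned compound. After 24 h at 30 °C and 99% humidity, viability was read by BacTiter-Glo luminescence.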
AmpC no deterg: blocks E. coli AmpC beta-lactamase in detergent-free assay; AmpC nitrocefin hydrolysis, absorbance 480 nm, 0.0001% Triton; Potency, µM (top dose mostly 57.1 µM), usual class: inhibitors; actives 0.52% (n = 330,000); P00811; note: nearly all actives have a fitted effect of over 20% in size
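20 mM phosphate pH 7.0 + 0.01% (detergent screen) or 0.0001% Triton X-100; 5.3 nM AmpC reagent; cpd preinc 15 min RT; nitrocefin (800 uM stock) to start; A480 q20 s × 4 min; Activity was normalised to no-enzyme and no-compound control wells.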
AMA1 RON2 block: inhibitors of Plasmodium falciparum AMA1-RON2 interaction. AlphaScreen AMA1-biotinylated RON2 peptide binding. Potency, µM (titrated, usually from 58.2 µM), hits mostly inhibitors. actives 0.2% (n = 360,000); note: nearly all actives have a fitted effect of over 45% in size
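AMA1 (3D7) with his tag at 25 nM final met compounds first, then biotinylated RON2 peptide at 25 nM; detection used donor plus acceptor beads, 10 µg/mL apiece, read by AlphaScreen after 30 min at room temperature.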
Hits are given with their value; [ ] = another dose, or the depositor's remark. Unless noted, calls come from the whole dose curve; as a rule, active = well fitted curve in the direction sought with a large enough effect; inconclusive = small, poorly fitted or top-dose-only effect, or another doubt; inactive = no such curve, though single readings can be large; an effect the other way counts as inactive or inconclusive.

c1cc(C(c2nnnn2C2CCCC2)N2CCOCC2)ccn1 (stereo not given) was read as AmpC inh detg inactive, Sm TGR block 28µM, RE007 growth inh inactive, AmpC no deterg inactive and AMA1 RON2 block inactive.
C/C(=N\NC(=O)c1ccc(CSc2nc(C)cc(C)n2)cc1)c1ccco1 was read as AmpC inh detg inactive, Sm TGR block 45µM, RE007 growth inh inactive, AmpC no deterg inactive[2.29 µM] and AMA1 RON2 block inactive.
For CC(C)Cc1ccc(C(C)C(=O)Nc2nccs2)cc1 (stereo not given) the results were AmpC inh detg inactive, Sm TGR block inactive, RE007 growth inh inactive, AmpC no deterg inactive and AMA1 RON2 block inactive.
Screening CCOc1ccc(NC(c2ccc(Cl)cc2)c2nnc(-c3cccc(F)c3)o2)cc1 (stereo not given) returned AmpC inh detg inactive and Sm TGR block inactive.
For CC1(C)CC(=O)C2=C(C1)N(Cc1ccco1)C(=O)C2(NC(=O)c1ccc(Cl)cc1Cl)C(F)(F)F (stereo not given) the results were AmpC inh detg inconclusive, Sm TGR block inactive, RE007 growth inh inactive, AmpC no deterg inactive and AMA1 RON2 block inactive.
`CN(C)c1ccc(N=Nc2ccc(C(=O)O)cc2)cc1` gave AmpC inh detg inactive, Sm TGR block 40µM, RE007 growth inh inactive, AmpC no deterg inactive and AMA1 RON2 block inactive.
For CCOC(=O)c1ccccc1NC1CC(=O)N(c2ccccc2C)C1=O (stereo not given) the results were AmpC inh detg inactive, Sm TGR block 3.55µM, RE007 growth inh inactive, AmpC no deterg inactive and AMA1 RON2 block inactive.
Screening COc1ccccc1NC(=O)CSC1=Nc2ccccc2C2=NC(Cc3ccccc3)C(=O)N12 (stereo not given) returned AmpC inh detg inactive and Sm TGR block inactive.
`O=C(Nc1cc2ccc(O)cc2oc1=O)c1ccccc1` gave AmpC inh detg inactive and Sm TGR block inactive.
CCOc1ccc(S(=O)(=O)NCC(c2ccco2)S(=O)(=O)c2ccc(F)cc2)cc1 (stereo not given) was read as AmpC inh detg inactive and Sm TGR block 0.32µM.
Cc1ccc(NC(=O)c2ccc([N+](=O)[O-])o2)c(C)c1 was read as AmpC inh detg inactive, RE007 growth inh inactive, AmpC no deterg inactive and AMA1 RON2 block inactive.
Screening CC(=O)c1ccc(NC(=O)CCc2c(C)nn(-c3ccc(N4CCCCC4)nn3)c2C)cc1 returned AmpC inh detg inactive and Sm TGR block inactive.
Screening COc1ccc(OC)c(-c2csc(NC(=O)CSc3ccccc3)n2)c1 returned AmpC inh detg inactive, Sm TGR block inactive, RE007 growth inh inactive, AmpC no deterg inactive and AMA1 RON2 block inactive[2.32 µM].
For Cc1cc(SCC(=O)OC/C(O)=C(\C#N)c2nc3ccccc3[nH]2)c(C)cc1Br the results were AmpC inh detg inactive, Sm TGR block inactive, RE007 growth inh inactive, AmpC no deterg 10µM and AMA1 RON2 block inactive.
Screening FC(F)(F)c1ccccc1C1C2=C(Nc3ncnn31)c1ccccc1CCC2 (stereo not given) returned AmpC inh detg inactive, Sm TGR block inactive and AmpC no deterg inactive.
O=C(/C=C/c1ccc(Br)o1)NCCCN1CCOCC1 was read as AmpC inh detg inactive, Sm TGR block 4.5µM, RE007 growth inh inactive, AmpC no deterg inactive and AMA1 RON2 block inactive.
`O=C(CC1C(=O)NCCN1Cc1cccc(F)c1)NC1CCCCC1` (stereo not given) gave AmpC inh detg inactive, Sm TGR block 35µM, RE007 growth inh inactive, AmpC no deterg inactive and AMA1 RON2 block inactive.
Screening O=c1[nH]c2ccc(Cl)cc2c(-c2ccccc2)c1SC(=S)N1CCOCC1 returned AmpC inh detg inactive, Sm TGR block inactive, RE007 growth inh inactive, AmpC no deterg inactive and AMA1 RON2 block inactive.
Screening Cc1ccc(C)c(CNC(=O)c2sc3ncnc(N(C)C4CCCCC4)c3c2C)c1 returned AmpC inh detg inactive and Sm TGR block inactive.
For CN1C(=O)C(CC(=O)Nc2ccc(Cl)cc2)N(Cc2ccco2)C1=S (stereo not given) the results were AmpC inh detg inactive, Sm TGR block 10µM, RE007 growth inh inactive, AmpC no deterg inactive and AMA1 RON2 block inactive.
Nc1nc2ccc(Cl)cc2cc1C(=O)NCCCN1CCOCC1 was read as RE007 growth inh inactive and AMA1 RON2 block inactive.
`CCOC(=O)c1c(NC(=O)C2=C(C)NC(=S)NC2c2ccc(CC)cc2)sc(C)c1C` (stereo not given) gave AmpC inh detg inactive, Sm TGR block inactive and AmpC no deterg 13µM.
`O=C(CSc1nc(-c2ccccc2F)nc2cc(=O)[nH]n12)Nc1cccc(C(F)(F)F)c1` gave AmpC inh detg inactive and Sm TGR block inactive.
For O=C(O)CSc1cc(NS(=O)(=O)c2cccc([N+](=O)[O-])c2)c2ccccc2c1O the results were AmpC inh detg inactive, Sm TGR block 1.78µM, RE007 growth inh inactive, AmpC no deterg inactive and AMA1 RON2 block inactive.
`Nc1c(C(=O)Nc2ccccc2F)sc2nc(-c3cccnc3)ccc12` gave AmpC inh detg inactive, Sm TGR block inactive, RE007 growth inh inactive, AmpC no deterg inactive and AMA1 RON2 block inactive.
For Nc1ncnc2oc(-c3ccco3)c(-c3ccco3)c12 the results were AmpC inh detg inactive, Sm TGR block 10µM, RE007 growth inh inactive, AmpC no deterg inactive and AMA1 RON2 block inconclusive.
`Clc1ccc(-c2ccc(CN3CCCCC3)o2)cc1` gave AmpC inh detg inconclusive, Sm TGR block inconclusive, RE007 growth inh inactive, AmpC no deterg inactive and AMA1 RON2 block inactive.
`N#CC1(c2ccccc2)CCCN1C(=O)c1ccc(Br)o1` (stereo not given) gave AmpC inh detg inactive, Sm TGR block 40µM, RE007 growth inh inactive, AmpC no deterg inactive and AMA1 RON2 block inactive.
For Cc1cccc(NC(=O)CSc2cn(CC(=O)N3CCC(C)CC3)c3ccccc23)c1C the results were AmpC inh detg inactive and Sm TGR block inactive.
For CCc1ccc(NC(=O)CC2C(=O)N(c3cccc(OC)c3)C(=O)N2Cc2ccco2)cc1 (stereo not given) the results were AmpC inh detg inactive and Sm TGR block 40µM.
`CCN1CCCC(Sc2nc3c([nH]2)c(=S)n(C)c(=O)n3C)C1` (stereo not given) gave AmpC inh detg inactive, Sm TGR block 40µM, AmpC no deterg inactive and AMA1 RON2 block inactive.
CC(C)Nc1nc(NC(C)C)nc(N(C#N)C(C)C(=O)N(C)C)n1 (stereo not given) was read as AmpC inh detg inactive, Sm TGR block 40µM and AmpC no deterg inactive.
`CCCN1CCC(NC(=O)CC2C(=O)NCCN2Cc2ccccc2C)CC1` (stereo not given) gave AmpC inh detg inactive, Sm TGR block inactive, RE007 growth inh inactive, AmpC no deterg inactive and AMA1 RON2 block inactive.
For Cc1oc(-c2ccccc2)cc1C(N)=O the results were AmpC inh detg inactive, Sm TGR block inactive, RE007 growth inh inactive, AmpC no deterg inactive and AMA1 RON2 block inactive.
`O=C(NCCc1ccccn1)c1cccc(S(=O)(=O)N2CCCCCC2)c1` gave AmpC inh detg inactive, Sm TGR block inactive, RE007 growth inh inactive and AMA1 RON2 block inactive.
